Bioassay records (PubChem BioAssay)
TDP1 inh: inhibitors of human tyrosyl-DNA phosphodiesterase TDP1. Q9NUW8. recombinant TDP1, AlphaScreen DNA substrate cleavage. Potency, µM (titrated, usually from 130 µM), without a hit: at the highest dose activity change, negative = inhibition, most hits filed as inhibitors. hit rate 0.28% among 350,000. AID 485290; further: potency means the concentration at half of the fitted maximal effect; nearly all actives have a fitted effect of over 40% in size
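E. coli-derived human Tdp1, 1 nM final. Cpd preinc 15 min RT; substrate 15 nM final, 5 min RT; AS bead mix 10 ug/ml final, 10 min RT. Signal loss = tyrosine-FITC cleavage. No-enzyme wells = max signal.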
CtBP-E1A inh: blocks the CtBP interaction with E1A; activity change, % (test concentration not listed); hit rate 0.49% among 340,000; AID 651724; AlphaScreen GST-E1A/His-CtBP binding, 1536-well; stronger effect = lower value; in the data active means activity change below about -65%; inconclusive means mostly about -30% to -63%
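Steps: dispense buffer (Tris pH 8.0, NaCl 300 mM, TCEP 1 mM, BSA, Tween 20); add 5X protein mix (GST-E1A, His-CtBP, 125 nM each); pin 23 nL compound; 2 h at 37 °C, dark; add 5X beads (50 ug/mL); 1 h; read.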
TDP1 cell noCPT: qHTS for Inhibitors of human tyrosyl-DNA phosphodiesterase 1 (TDP1): qHTS in cells in absence of CPT; AID 686978, 2013; DT40 Tdp1-/- hTDP1 cells, no CPT, ATP luminescence, 48 h; Potency, µM (doses to about 46.2 µM), inactives show top-dose activity change, negative = growth inhibition, usual class: inhibitors; hit rate 15% among 420,000; further: potency means the concentration at half of the fitted maximal effect; nearly all actives have a fitted effect of over 55% in size
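Growth of hTDP1-complemented DT40 Tdp1-knockout cells is measured by ATP luminescence after at least 48 hr compound exposure at 37 °C, with DMSO substituting for the 20 nM CPT used in the parallel screen.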
IL-1B inflam inh: inhibitors of inflammasome signaling (IL-1 beta secretion); activity change, % at 57.5 µM; THP-1 LPS/ATP IL-1B secretion, AlphaLISA, 16 h; stronger effect = lower value; hit rate 4.7% among 360,000; in the data active means activity change below about -50%; inconclusive means mostly about -30% to -49%
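Secreted IL-1B measured by AlphaLISA bead assay after 16 h compound exposure of THP-1 cells; compounds (final up to 57.5 uM) added 1 h before LPS (250 ng/mL) and ATP (1.25 mM) stimulation; lower signal means less secretion.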
Six1-Eya2 blk: blocks human Six1 binding to Eya2; AID 651725; Q15475+O00167; AlphaScreen GST-Six1/His-Eya2 binding, biochemical; stronger effect = lower value; activity change, % (concentration not given with the values); hit rate 0.56% among 360,000; in the data active means activity change below about -65%; inconclusive means mostly about -30% to -63%
Target sequence (O00167 whole entry, looked up): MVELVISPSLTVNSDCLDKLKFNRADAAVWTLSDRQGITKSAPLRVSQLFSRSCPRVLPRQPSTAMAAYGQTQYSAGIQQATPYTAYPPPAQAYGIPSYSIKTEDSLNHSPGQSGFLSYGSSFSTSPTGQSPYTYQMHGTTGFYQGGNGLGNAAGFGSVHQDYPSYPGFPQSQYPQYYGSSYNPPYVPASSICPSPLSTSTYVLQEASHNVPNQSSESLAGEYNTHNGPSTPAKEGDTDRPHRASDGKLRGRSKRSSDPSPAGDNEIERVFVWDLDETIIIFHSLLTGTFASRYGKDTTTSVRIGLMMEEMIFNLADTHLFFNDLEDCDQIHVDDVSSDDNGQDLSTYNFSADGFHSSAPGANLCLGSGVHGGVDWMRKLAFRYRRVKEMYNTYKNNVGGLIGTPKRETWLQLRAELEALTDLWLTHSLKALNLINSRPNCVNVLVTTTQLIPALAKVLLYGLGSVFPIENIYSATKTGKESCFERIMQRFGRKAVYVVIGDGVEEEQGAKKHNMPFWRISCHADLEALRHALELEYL
Target sequence (Q15475 whole entry, looked up): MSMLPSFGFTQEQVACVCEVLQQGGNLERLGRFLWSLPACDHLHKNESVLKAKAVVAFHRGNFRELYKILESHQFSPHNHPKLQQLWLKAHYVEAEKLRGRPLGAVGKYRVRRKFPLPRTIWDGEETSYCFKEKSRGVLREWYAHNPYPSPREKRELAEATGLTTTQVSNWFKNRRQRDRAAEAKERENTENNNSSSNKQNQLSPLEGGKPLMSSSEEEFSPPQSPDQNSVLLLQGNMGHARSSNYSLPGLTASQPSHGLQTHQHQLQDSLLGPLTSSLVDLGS
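Compounds are tested against tagged Six1 and Eya2 proteins bridged by glutathione donor and nickel acceptor beads; after a one-hour incubation at 37 °C without light, AlphaScreen emission is recorded.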
DT40 TDP1 CPT: DT40-hTDP1 cell growth loss with CPT | chicken DT40 Tdp1-/-;hTDP1 cells + 20 nM CPT, ATP luminescence, 48 h | Potency, µM (doses to about 46.2 µM), for inactives: top-dose activity change, negative = growth inhibition, usual class: inhibitors | hit rate 12% among 420,000; further: potency means the concentration at half of the fitted maximal effect; nearly all actives have a fitted effect of over 55% in size
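Cell growth measured by CellTiter-Glo luminescence after a minimum 48 h, 37 C compound exposure with 20 nM CPT in Tdp1-knockout DT40 cells stably expressing hTDP1, seeded 400/well; qHTS titration format.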
Numbers without * were called inactive; ? = inconclusive; . = no result shown; [ ] = remark or other dose. Shown are actives, neighbours in structure and some others; about 18% of the full set was active somewhere. Unless noted, the call rests on the fitted dose curve; in most records, active means well fitted curve in the direction sought with a large enough effect; inconclusive means small, poorly fitted or top-dose-only effect, or another doubt; inactive means no such curve, though single readings can be large; an effect the other way counts as inactive or inconclusive. On the % scale 0 is the no-effect control and ±100 the full control effect.

SMILES | TDP1 inh | CtBP-E1A inh | TDP1 cell noCPT | IL-1B inflam inh | Six1-Eya2 blk | DT40 TDP1 CPT
NC(c1ccccc1)c1csc(Nc2ccc(C(=O)c3ccccc3)cc2)n1 (stereo not given) | . | -6 | 18µM* | ? | -10 | ?
Cc1ccc(C(=O)NCCNc2ccc(Cl)cc2[N+](=O)[O-])o1 | 7% | -18 | -16% | 0 | -16 | ?
CC(C)C[C@@H](CN1CCC[C@@H]1CN1C(=O)C(=O)NC[C@@H]1Cc1ccccc1)N1C[C@H](Cc2ccc(O)cc2)N(CCc2ccccc2)C(=O)C1=O | . | -6 | ? | 0 | -5 | ?
Cc1ccc(-c2nnn3c2nc(Cl)c2ccccc23)cc1 | 5% | 13 | 4.6µM* | -75* | -5 | 2.9µM*
NC(c1csc(NC(=O)Nc2cccc(Cl)c2)n1)c1ccccc1Cl (stereo not given) | . | -26 | ? | -107* | -7 | ?
COc1ccccc1NC(=O)CSc1n[nH]c(-c2ccccn2)n1 | . | -90* | 15µM* | 108 | -95* | ?
COc1ccc(-c2nc(-c3cccc(C)c3)no2)cc1OC | -5%[56.1 µM] | -6 | -8% | -21 | 2 | -17%
Cc1ccccc1Nc1nc(N)nc(C)c1Br | . | 8 | 15µM* | -3 | 1 | ?
CC[n+]1c(/C=C/c2c[nH]c3ccccc23)ccc2cc(C)ccc21 | 7% | ? | 1.2µM* | -100* | 16 | 1.2µM*
CCOc1ccc(C(=O)N/N=C/c2ccc(-c3ccc(S(=O)(=O)Nc4ncccn4)cc3)o2)cc1 | -9% | ? | -6% | -11 | ? | -4%
O=C(CC(Nc1ccccc1)c1ccc(F)cc1)c1ccccc1 (stereo not given) | -1% | 6 | ? | -15 | -8 | ?
COC(=O)N/N=C(\C)c1ccco1 | 1% | . | 10% | 21 | 2 | 6%
CC/C(=C\C(=O)c1ccncc1)Nc1ccc(O)cc1 | 4% | -13 | 21µM* | ? | -18 | ?
CCCc1nc2c(C)cc(Br)cn2c1Cc1ccsc1 | . | 1 | 23µM* | 25 | -7 | ?
CC(C)c1ccc2[nH]c(O)c(N=NC(=O)c3cccc(S(=O)(=O)N4CCCCC4)c3)c2c1 | 5% | 4 | 9.2µM* | 17 | 1 | 12µM*
CC(C)c1ccc(NC(=O)c2cccc(NC3=NC4CS(=O)(=O)CC4S3)c2)cc1 (stereo not given) | . | 1 | 2% | 28 | 1 | 7%
CC(C)CN(C)Cc1c(C(=O)N2CCc3ccccc3C2)nc2ccc(Cl)cn12 | -3% | 1 | 21µM* | -83* | -12 | 18µM*
CN(C(=O)c1cccc(NC(=O)Cc2ccc(NC(=O)C3CCN(C(=O)c4ccccc4)CC3)cc2)c1)C1CCCCC1 | . | -26 | ? | 57 | 1 | 23µM*
Cc1ccc(CNC(=O)c2cc(C3CC3)nc3c2cnn3C(C)C)cc1 | -2% | . | 18µM* | -30 | 10 | ?
COC(=O)c1ccc(Cn2c(SCC(=O)Nc3ccc(F)cc3)nc3ccccc32)cc1 | -1% | . | ? | . | . | ?
CCN(CC)S(=O)(=O)c1ccc(N2CCCC2)c(NC(=O)C2CSC3(C)CCC(=O)N23)c1 (stereo not given) | . | 0 | ? | -24 | 1 | ?
FC(F)(F)c1cccnc1N1CCN(c2ncnc3nc[nH]c23)CC1 | 7% | 2 | ? | 3 | 4 | ?
CCN(Cc1ccc(Br)s1)C(=O)CSc1nnc(C2CC2)n1C1CC1 | . | -23 | -20% | -14 | 6 | -10%
CC(=O)N1CCN(c2nc(C)nc3sc4c(c23)CCC(C)C4)CC1 (stereo not given) | 2% | -2 | -22% | -20 | 0 | -20%
Nc1nnc(CC(=O)N/N=C/c2ccc(-c3ccccc3)o2)s1 | 5% | -12 | 2% | 0 | -14 | -6%
SMILES | TDP1 inh | CtBP-E1A inh | TDP1 cell noCPT | IL-1B inflam inh | Six1-Eya2 blk | DT40 TDP1 CPT
CCCOc1ccc(/C=C/C(=O)Nc2ccc([N+](=O)[O-])cc2)cc1 | 7% | -15 | 21µM* | -87* | -12 | 18µM*
Cc1nc2ccccn2c1C(=O)NNS(=O)(=O)c1ccc(C(C)(C)C)cc1 | 1% | -4 | 6.5µM* | 2 | -3 | 8.2µM*
O=c1cc(CN2CCCC2)c2c(ccc3ccccc32)o1 | . | 0 | -4% | 8 | -3 | -3%
COc1ccccc1Cc1c(-c2cccc(Br)c2)nc2c(C)cc(Br)cn12 | . | 7 | 23µM* | 20 | 5 | 16µM*
CN(C)c1oc(-c2ccccc2)nc1C#N | 0% | -20 | -15% | -13 | -14 | -1%
COc1ccc(Cl)cc1NC(=O)CN(C)C(=O)CN1C(=O)NC(C)(C)C1=O | 1% | 1 | -13% | 8 | 4 | 3%
COc1cc(NS(=O)(=O)c2ccc3oc(=O)c4ncn(C)c4c3c2)cc(OC)c1 | 3% | . | -9% | . | . | -1%
CCc1ccc(CNC(=O)CSc2c3c(nc4ccc(Cl)cc24)CCCC3)cc1 | 0% | . | ? | . | . | -23%
CCn1c(SCc2nc(-c3ccc(Cl)cc3)no2)nnc1-c1ccco1 | 4% | -1 | 21µM* | ? | -5 | ?
CN1C(=O)/C(=N\OC(=O)c2ccccc2Cl)c2ccccc21 | 2% | . | 23µM* | -23 | 4 | 23µM*
O=C(COc1ccccc1)Nc1ccc2nc(SCC(=O)N3CCc4ccccc43)sc2c1 | -9% | . | ? | . | . | ?
Cc1cn([C@H]2C[C@H](F)[C@@H](CO)O2)c(=O)[nH]c1=O | . | . | 17µM* | . | . | 6.7µM*
O=C1CCSC2(C(=O)N(Cc3ccccc3)c3ccccc32)N1c1ccccc1 (stereo not given) | 1% | . | 15µM* | . | . | 9.2µM*
O=C(N/N=C/c1cc([N+](=O)[O-])ccc1O)c1ccncc1 | 13% | . | ? | 142 | -90* | ?
COc1ccc(CN2CCN(Cc3ccc(C)cc3)C(CCO)C2)cc1OC (stereo not given) | . | 0 | -10% | 23 | 2 | ?
CC(/C=C/c1ccccc1F)=N\NC(=O)c1cccc(F)c1 | 7% | 0 | 18µM* | -4 | -1 | ?
Cc1cc(C)c(OCC(=O)N(C)CC(=O)Nc2ccc(N3CCOCC3)cc2)c(C)c1 | . | 4 | -7% | 1 | -4 | ?
COc1ccc(-c2cn3nc(N4CCC(C(=O)Nc5cccc(Cl)c5)CC4)sc3n2)cc1 | -1% | . | ? | . | . | -28%
NC(COCc1ccccc1)c1csc(Nc2nccc(C(F)(F)F)n2)n1 (stereo not given) | . | -24 | ? | 0 | -10 | ?
